Only some compounds are listed: those with a hit (about 19% of all), similar ones and a draw of the others.
KB-V1 MDR tox = KB-V1 MDR subline cytotoxicity | hit rate 3.4% among 400,000 | KB-V1 MDR cells viability, CellTiter-Glo, 72 h | Potency, µM (top dose mostly 46.1 µM), actives largely listed as cytotoxic | AID 1347076; further: nearly all actives have a fitted effect of over 60% in size
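Compound-treated KB-V1 multidrug-resistant cells, 72 h, 37 degrees C; viability by CellTiter-Glo. Fitted qHTS curves give the values.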
DT40 TDP1 no CPT = qHTS for Inhibitors of human tyrosyl-DNA phosphodiesterase 1 (TDP1): qHTS in cells in absence of CPT; DT40 Tdp1-/- hTDP1 cells, no CPT, ATP luminescence, 48 h; Potency, µM (top dose mostly 46.2 µM), for inactives: at the highest dose activity change, negative = growth inhibition, actives largely listed as inhibitors; hit rate 15% among 420,000; AID 686978, 2013; further: nearly all actives have a fitted effect of over 55% in size
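Cells were dispensed at 400 per well, compounds added by pin tool, plates incubated ≥48 hr at 37 °C, then CellTiter-Glo added for 30 min at room temperature before luminescence reading. Line: DT40 Tdp1-/- complemented with hTDP1; camptothecin omitted.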
HT1080 IDH1KD tx = toxicity to HT-1080 IDH1 knockdown cells (counter line). HT-1080 IDH1 knockdown viability, ATP luminescence, 48 h. Potency, µM (highest dose often 46.1 µM), inactives show at the highest dose activity, negative = toxicity, usual class: cytotoxic. hit rate 2% among 360,000;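 further: 0% = DMSO wells and -100% = cell-free medium wells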
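Viability of IDH1-knockdown HT-1080 fibrosarcoma cells was assessed by CellTiter-Glo after 48 h at 37 °C with titrated compound; concentration-effect curves were classified by fit quality and response size.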
KB-3-1 tox = KB-3-1 parental cell cytotoxicity; KB-3-1 viability, CellTiter-Glo ATP luminescence, 72 h; hit rate 1.4% among 400,000; Potency, µM (series often up to 46.1 µM), usual class: cytotoxic; AID 1347075; further: nearly all actives have a fitted effect of over 60% in size
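Luminescent ATP read-out (CellTiter-Glo) measures survival of drug-naive KB-3-1 cells after 72 h compound exposure at 37 °C. Titration series was screened from lowest to highest concentration, with DMSO vehicle plates as background controls.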
TDP1 cell CPT = growth inhibition of DT40 Tdp1-/-;hTDP1 cells with camptothecin (screen for TDP1 inhibitors). chicken DT40 Tdp1-/-;hTDP1 cells + 20 nM CPT, ATP luminescence, 48 h. Potency, µM (series often up to 46.2 µM), for the others: at the top dose activity change, negative = growth inhibition, most hits filed as inhibitors. hit rate 12% among 420,000; further: nearly all actives have a fitted effect of over 55% in size
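Chicken DT40 Tdp1-/- cells stably complemented with human TDP1 were seeded at 400 cells/well in medium containing 20 nM camptothecin, exposed to pin-transferred compounds, and grown at 37 °C for at least 48 hr. Viability was read as ATP luminescence.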
HT1080NT lethal = kills 2HG-producing HT-1080-NT fibrosarcoma cells. HT-1080-NT fibrosarcoma viability, CellTiter-Glo ATP luminescence, 48 h. Potency, µM (highest dose often 46.1 µM), for the others: at the highest dose activity, negative = less viability, actives largely listed as cytotoxic. hit rate 1.6% among 360,000. AID 686970;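 further: NT is the 2HG producing partner of a matched IDH1 knockdown line; 0% = DMSO-treated cells and -100% = media-only wells without cells; nearly all actives have a fitted effect of over 55% in size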
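Compounds were tested in concentration-response format on HT-1080-NT cells for 48 hours at 37 degrees C. Cell viability came from CellTiter-Glo luminescence; curves were classified by r2, response magnitude and activity.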
An asterisk follows results filed as active; i = inactive; ? = inconclusive; . = not tested or not shown; ! = not active in a repeat. The call rests on the fitted dose curve; in most records, active means well fitted curve in the direction sought with a large enough effect; inconclusive means small, poorly fitted or top-dose-only effect, or another doubt; inactive means no such curve, though single readings can be large; an effect the other way counts as inactive or inconclusive. Unless noted, on the % scale 0 is the no-effect control and ±100 the full control effect; potency means the concentration at half of the fitted maximal effect.

SMILES	KB-V1 MDR tox	DT40 TDP1 no CPT	HT1080 IDH1KD tx	KB-3-1 tox	TDP1 cell CPT	HT1080NT lethal
CC(C)[C@H](NC(=O)c1ccccc1F)C(=O)OCC(=O)Nc1sccc1C(N)=O	i	11.6µM*	6.1%	i	?	3.5%
CC(Oc1ccc(F)cc1)C(=O)Nc1cc(Cl)ccc1-n1cncn1 (configuration not stated)	i	?	-2.0%	i	?	0.0%
Cc1ccc(-c2nc(CSCC(=O)N3CCOCC3)c(C)o2)cc1	i	-15.7%	-6.4%	i	-2.6%	-2.7%
Cc1c(C(=O)NCc2ccc(F)cc2)sc(=O)n1Cc1ccc(Cl)c(Cl)c1	16.4µM*	?	?	?	?	?
CCN(c1ccccc1)S(=O)(=O)c1ccc(C(=O)NCC(=O)Nc2ccc(F)c(F)c2F)cc1	?	14.6µM*	?	?	14.6µM*	?
Cc1ccc(-c2noc(CN(C3CCCCC3)S(=O)(=O)c3ccc(F)cc3)n2)cc1	.	18.4µM*	.	.	?	.
CC(=O)N1N=C2c3ccccc3CCC2C1c1cccs1 (configuration not stated)	i	?	1.8%	i	?	-2.0%
CCn1c2ccccc2c2nnc(SCCCn3c(=O)[nH]c4ccccc43)nc21	?	23.1µM*	17.1%	i	?	-1.1%
O=C(NC1CCN(Cc2ccccc2)CC1)c1cccc(Br)c1	i	?	-12.3%	i	16.4µM*	-13.3%
O=C(COc1ccccc1)NCCc1csc(-c2ccc(F)cc2)n1	i	?	.	i	14.6µM*	.
COc1ccc(-n2ncc(C(=O)NCCc3ccsc3)c2C2CCN(C(=O)OC(C)(C)C)CC2)cc1	i	?	.	i	23.1µM*	.
Cc1cc(NC(c2ccc(Cl)cc2)c2ccc3cccnc3c2O)no1 (configuration not stated)	?	4.61µM*	?	?	4.11µM*	?
Cc1ccccc1OC(C)C(=O)Nc1ccc(S(=O)(=O)Nc2nccs2)cc1 (configuration not stated)	i	-13.9%	-3.8%	i	-8.7%	-21.4%
CC[C@@H]1CCCCc2ccccc2[C@H](C(=O)C[C@@H](O)CC(C)=O)OC1=O	?	-1.7%	1.0%	i	20.6µM*	25.1%
CCCC(=O)N1CCN(c2nc3ccccc3s2)CC1	i	-29.6%	-4.2%	?	?	-20.6%
COC(=O)c1cc(=O)n(Cc2ccc3c(c2)OCO3)c(=Nc2ccc(F)cc2)s1	i	?	1.9%	?	?	1.7%
COc1cccc(CN2C(=O)CCC2(C)C(=O)NC2CCCCC2)c1 (configuration not stated)	i	4.4%	-2.4%	i	-9.6%	0.0%
Cc1ccccc1Cn1ccc(NC(=O)c2nn3cccnc3c2Cl)n1	i	?	11.1%	i	20.6µM*	5.5%
CCOC(=O)c1cnc2ccccc2c1NCCc1ccc(OC)c(OC)c1	i	10.3µM*	0.6%	i	16.4µM*	1.3%
CCCCn1c2ccc(C)cc2c2nnc(SCCN3CCCCC3)nc21	i	20.6µM*	-13.2%	18.4µM*	?	-11.1%
CC1CN(C2CCCCC2)C(=S)NC1=O (configuration not stated)	i	8.6%	9.1%	i	1.9%	-0.5%
O=C(N/N=C/c1c(F)cccc1Cl)c1cc(C2CC2)[nH]n1	i	?	-7.2%	i	16.2%	1.1%
CCCCn1c(N)c(N(CC(C)C)C(=O)CCNC(=O)c2ccc(Cl)cc2)c(=O)[nH]c1=O	i	5.0%	0.2%	i	3.4%	-0.1%
CCOC(=O)C1=C(C)Nc2ccccc2N=C1N	i	10.5%	?	i	-2.0%	?
C[N+]1(Cc2ccccc2)CCC(C(=O)OCC2CCCC2)CC1 (configuration not stated)	.	20.6µM*	.	.	?	.
SMILES	KB-V1 MDR tox	DT40 TDP1 no CPT	HT1080 IDH1KD tx	KB-3-1 tox	TDP1 cell CPT	HT1080NT lethal
CCOC(=O)c1c(-c2ccc(C)cc2)csc1NC(=O)CCN1CC(C)OC(C)C1 (configuration not stated)	?	25.9µM*	?	?	?	-17.4%
CN(C)c1ccc(-c2n(C)c3ccccc3[n+]2C)cc1	i	0.82µM*	8.91µM*	2.91µM*	1.64µM*	5.62µM*
O=c1cc(-c2ccc(O)cc2)oc2cc(O)cc(O)c12	?	5.17µM*!	?	?	?	?
CC(=O)C1=CCC(c2ccc(Br)cc2)N(S(=O)(=O)c2ccc(C)cc2)C1 (configuration not stated)	i	?	?	i	18.4µM*	?
CCN(CC)CCNC(=S)Nc1ccc2nc(N3CCN(CC)CC3)cc(C)c2c1	i	?	?	i	?	-23.7%
CCOc1ccc(CCN2C(=S)N([C@@H](CC(C)C)CN3CCCC3CN3C(=S)NC[C@@H]3Cc3ccc(O)cc3)C[C@@H]2CC(C)C)cc1 (some centres not stated)	?	16.4µM*	?	?	?	-14.3%
CCc1ccc(S(=O)(=O)ON2C(=O)c3ccccc3C2=O)cc1	i	11.6µM*	-25.4%	i	7.31µM*	-23.6%
COC(=O)c1cc(=O)n(Cc2ccc(F)cc2)c(=NCc2ccc(F)cc2)s1	i	1.2%	9.3%	i	-3.2%	13.8%
N#CCC1(O)C(=O)N(Cc2ccccc2)c2ccccc21 (configuration not stated)	i	0.9%	4.8%	i	-16.4%	1.6%
Cc1ccc(N2CCN(c3cc(C)nc4c(-c5ccc(Cl)cc5)c(C)nn34)CC2C)cc1 (configuration not stated)	.	0.0%	.	.	11.4%	.
CCC(C)(CCNC(=O)Cc1ccccc1)c1ccccc1OC (configuration not stated)	i	?	-2.1%	i	23.1µM*	-0.1%
CCOC(=O)C1(C)CCCN1C(=O)c1ccc(C)cc1 (configuration not stated)	i	-17.2%	16.2%	i	-24.4%	3.1%
COc1cc(OC)c2ccc(=O)oc2c1C(CCN1CCCC(C)C1)c1ccc2c(c1)OCO2 (configuration not stated)	i	14.6µM*	-8.9%	i	10.3µM*	-8.2%
Cc1ccc2c(c1)c1n[nH]c(=S)nc1n2CCc1ccccc1	i	25.9µM*	3.1%	i	16.4µM*	-0.1%
COC(=O)c1cccc(NC(=O)/C=C/c2ccc3c(c2)OCO3)c1	?	?	?	5.8µM*	?	?
CCOC(=O)C1(C)CCCN(C(=O)c2ccccc2F)C1 (configuration not stated)	i	-12.5%	13.2%	i	-15.8%	22.0%
COc1cccc(-c2cnc(C(O)c3ccc(F)cc3C)[nH]2)c1 (configuration not stated)	i	-14.8%	-9.3%	i	?	-5.6%

From PubChem BioAssay
